From PubChem BioAssay (NCATS) come the findings set out here.

Structures are written as SMILES. Records with an inconclusive call do not appear. The source made the active and inactive calls. The call rests on the fitted dose curve; in most records, active means well fitted curve in the direction sought with a large enough effect; inconclusive means small, poorly fitted or top-dose-only effect, or another doubt; inactive means no such curve, though single readings can be large; an effect the other way counts as inactive or inconclusive.

Assay [1] in a line: Quantitative High-Throughput drug screen in 47 multiple myeloma cell lines against the NCATS MIPE library collection: JIM3_ECACC cell viability assay (AID 1918963; further: nearly all actives have a fitted effect of over 35% in size). The essentials:
(§1)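 qHTS of the MIPE 4.0 collection: 500 myeloma cells/well, 48 h drug exposure at 37C in 5% CO2, then CellTiter-Glo for 5 min at room temperature before luminescence reading.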

Assay [2] in a line: Quantitative High-Throughput drug screen in 47 multiple myeloma cell lines against the NCATS MIPE library collection: INA6_PLB cell viability assay (AID 1918965; further: nearly all actives have a fitted effect of over 55% in size). The essentials: (§2)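 Luminescent ATP measurement with CellTiter-Glo gives viability, scaled between DMSO-only wells (100%) and media-only wells (0%). Cells, 500 per well, faced library compounds for 48 hours at 37C.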

Assay [3] is described as follows: Quantitative High-Throughput drug screen in 47 multiple myeloma cell lines against the NCATS MIPE library collection: H1112_PLB cell viability assay (AID 1918967; further: nearly all actives have a fitted effect of over 30% in size). The essentials:
(§3)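 Primary qHTS used for cherry-picking: cells at 500/well, library compounds for 48 h (37C, 5% CO2), luminescent ATP assay.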

Assay [4] is described as follows: Quantitative High-Throughput drug screen in 47 multiple myeloma cell lines against the NCATS MIPE library collection: Karpas25_ECACC cell viability assay (AID 1918968; further: nearly all actives have a fitted effect of over 35% in size). The essentials: as §3
Assay [5] is described as follows: Quantitative High-Throughput drug screen in 47 multiple myeloma cell lines against the NCATS MIPE library collection: JJN3_DSMZ cell viability assay (AID 1918966; further: nearly all actives have a fitted effect of over 50% in size). The essentials: as §3
Assay [6] can be described thus: Quantitative High-Throughput drug screen in 47 multiple myeloma cell lines against the NCATS MIPE library collection: KMS12BM_JCRB cell viability assay (AID 1918971). Further: nearly all actives have a fitted effect of over 35% in size. The essentials: as §1
The nature of assay [7]: Quantitative High-Throughput drug screen in 47 multiple myeloma cell lines against the NCATS MIPE library collection: JIM1_ECACC cell viability assay (AID 1918964). A digest of the protocol:
as §3

Assay [8] is described as follows: Quantitative High-Throughput drug screen in 47 multiple myeloma cell lines against the NCATS MIPE library collection: KMS27_JCRB cell viability assay (AID 1918970). Further: nearly all actives have a fitted effect of over 30% in size. The essentials: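 Myeloma cells (500 per well) were exposed to MIPE 4.0 compounds for 48 h at 37 °C, 5% CO2; viability was read as ATP luminescence with CellTiter-Glo, normalized to DMSO-only (100%) and media-only (0%) wells.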

The nature of assay [9]: Quantitative High-Throughput drug screen in 47 multiple myeloma cell lines against the NCATS MIPE library collection: KMS12PE_JCRB cell viability assay (AID 1918972). Further: nearly all actives have a fitted effect of over 30% in size. On viability: series mostly up to about 46 µM. The essentials:
as §2
Potency means the concentration at half of the fitted maximal effect.

Consider `CCC1(c2ccccc2)C(=O)NCNC1=O`, for which the Potency in assay [1] is 4.69 µM (active); in assay [2], 3.32 µM (active); in assay [3] it was 2.96 µM (active); in assay [4], 1.66 µM (active).

On to `Cc1ccccc1N1C(=O)c2cc(S(N)(=O)=O)c(Cl)cc2NC1C` (stereo not drawn), for which the Potency result in assay [1], in [4] and in assay [6] was “inactive” each time. The Potency in [5] was 4.69 µM (active).

As for `CC(C)(C)C(=O)Oc1ccc(S(=O)(=O)Nc2ccccc2C(=O)NCC(=O)O)cc1`, the Potency result in [1], in [7], in assay [8] and in assay [6] was “inactive” in each case.

For the molecule `O=C(Nc1ccc([N+](=O)[O-])cc1Cl)c1cc(Cl)ccc1O`, the Potency in assay [1] was 0.59 µM (active); in assay [7] it was 1.05 µM (active); in assay [2] it was 0.935 µM (active); in assay [5] it was 1.87 µM (active); in assay [3], 1.32 µM (active); in [4], 0.332 µM (active). Moreover, the results for the Potency in assay [8] and in assay [6] were 0.935 µM (active) and 1.48 µM (active), respectively.

Take `NC(=O)NO`: the Potency is 0.187 µM (active) in assay [1]; 1.66 µM (active) in [7]; 0.166 µM (active) in [2]; 2.35 µM (active) in assay [5]; 2.96 µM (active) in assay [3]; 0.166 µM (active) in [4]. The Potency in assay [8] is 0.743 µM (active); in [6] it was 1.48 µM (active); in assay [9], 0.833 µM (active).

Regarding `CN1C(C(=O)Nc2ccccn2)=C(O)c2ccccc2S1(=O)=O`, the Potency result in assay [1], in [5], in [3] and in assay [6] was “inactive” each time.

`OCCN1CCN(CCCN2c3ccccc3Sc3ccc(C(F)(F)F)cc32)CC1`: the Potency is 26.4 µM (active) in [1]; 16.6 µM (active) in [7]; 16.6 µM (active) in [2]; 2.96 µM (active) in [4]; 9.35 µM (active) in [9].

For `CCN1CCCC1CNC(=O)c1cc(S(=O)(=O)CC)c(N)cc1OC` (stereo not drawn), the Potency result in assay [1], in assay [7], in [2], in [5], in assay [4] and in assay [8] was “inactive” throughout. Moreover, in assay [9], the Potency result is “inactive”.

`COc1nc(C)nc(Cl)c1NC1=NCCN1`: the Potency entry in assay [1], in assay [7], in assay [8] and in [6] was “inactive” each time. Also, the Potency in assay [4] is 9.35 µM (active).

With `CN(C)c1nc(N(C)C)nc(N(C)C)n1`, the Potency result in [1], in assay [3], in [4], in [8], in assay [6] and in [9] was “inactive” each time.

As to `CN1CCN2c3ccccc3Cc3ccccc3C2C1` (stereo not drawn), the Potency in assay [1] is 20.9 µM (active); in [4] it was 23.5 µM (active); in [6] it was 20.9 µM (active); in assay [9], 18.7 µM (active).

`CC(=O)OCC(CCn1cnc2cnc(N)nc21)COC(C)=O`: the Potency entry in [1], in assay [7], in assay [2], in assay [3], in assay [4] and in assay [6] was “inactive” throughout.

Turning to `O=c1[nH]cc(F)c(=O)[nH]1`, the figures for the Potency in assay [1] and in [2] were 20.9 µM (active) and 5.26 µM (active), respectively. In [3], the Potency result is “inactive”.

As to `Clc1ccc2c(c1)C(N1CCNCC1)=Nc1ccccc1O2`, the figures for the Potency in [1] and in assay [4] were 26.4 µM (active) and 14.8 µM (active), respectively. The Potency result in assay [7] and in assay [9] was “inactive” throughout.

For the molecule `CC1(CN2CCC(n3c(=O)[nH]c4ccccc43)CC2)OCc2ccccc2-n2cccc21` (stereo not drawn), the Potency result in [1] was “inactive”. In addition, the Potency in assay [2] is 14.8 µM (active); in [3], 8.33 µM (active); in assay [4], 13.2 µM (active); in assay [6] it was 16.6 µM (active).

For `Cc1cn([C@H]2C[C@H](N=[N+]=[N-])[C@@H](CO)O2)c(=O)[nH]c1=O`, the Potency in [1] is 26.4 µM (active); in assay [5], 5.26 µM (active); in assay [4] it was 26.4 µM (active); in assay [8], 5.26 µM (active). In addition, the Potency entry in [7] and in assay [6] was “inactive” in each case.

For the molecule `CN(C)CCCN1c2ccccc2CCc2ccc(Cl)cc21`, the Potency in assay [1] is 4.69 µM (active); in assay [7], 9.35 µM (active); in assay [4], 0.743 µM (active); in [8], 14.8 µM (active); in [6] it was 18.7 µM (active); in [9], 11.8 µM (active).

Regarding `CN(CCOc1ccc(NS(C)(=O)=O)cc1)CCc1ccc(NS(C)(=O)=O)cc1`, the Potency entry in [1], in assay [7], in assay [2], in assay [5] and in assay [4] was “inactive” throughout.

For `O=C1N(c2ccccc2)c2ccccc2C1(Cc1ccncc1)Cc1ccncc1`, the Potency entry in assay [1], in [5], in assay [4], in assay [8] and in assay [9] was “inactive” each time.

With `CCOC(=O)c1ncn2c1CN(C)C(=O)c1cc(F)ccc1-2`, the Potency entry in assay [1], in assay [7], in assay [2], in assay [3] and in [4] was “inactive” throughout. Moreover, in assay [6], the Potency was 5.9 µM (active).

Regarding `CN1C2CCC1CC(OC(=O)C(CO)c1ccccc1)C2` (stereo not drawn), the Potency entry in assay [1], in [7], in assay [2], in assay [5], in [3] and in assay [8] was “inactive” each time. Also, the Potency result in [6] is “inactive”.

`NC12CC3CC(CC(C3)C1)C2`: the Potency entry in assay [1], in [5] and in assay [6] was “inactive” each time. In addition, the Potency is 26.4 µM (active) in assay [2] and 0.118 µM (active) in assay [4].

`Nc1c2c(nc3ccccc13)CCCC2`: the Potency result in assay [1], in [7], in assay [4], in assay [8] and in assay [9] was “inactive” each time. For the same molecule, the Potency in assay [5] was 5.26 µM (active).

Regarding `O=C1Cc2cc(CCN3CCN(c4nsc5ccccc45)CC3)c(Cl)cc2N1`, the Potency in [1] is 23.5 µM (active); in assay [2], 18.7 µM (active); in assay [3] it was 23.5 µM (active); in assay [4], 18.7 µM (active); in assay [8], 8.33 µM (active); in assay [6], 20.9 µM (active). Also, in [7], the Potency entry is “inactive”.

For the molecule `CC#C[C@]1(O)CC[C@H]2[C@@H]3CCC4=CC(=O)CCC4=C3[C@@H](c3ccc(N(C)C)cc3)C[C@@]21C`, the Potency is 1.18 µM (active) in assay [1]; 0.526 µM (active) in assay [7]; 0.662 µM (active) in [2]; 1.48 µM (active) in [5]; 0.372 µM (active) in assay [4]; 0.264 µM (active) in assay [8]. Also, in [6], the Potency was 1.18 µM (active).
